The results in this text go back to article PMC4336329 (PLoS ONE, 2015).

Hit rate of the full screen: of about 310,000 compounds, about 14,000 (4.5%) showed an effect of 50% or more. The effect is printed as a negative number. The entries come from a sample that favours strong results as a whole.
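Also: peak tail current of the secondary pulse compared with the same well before compound.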

Sequence of human ether-à-go-go-related gene (hERG) potassium channel (Q12809 whole entry, looked up): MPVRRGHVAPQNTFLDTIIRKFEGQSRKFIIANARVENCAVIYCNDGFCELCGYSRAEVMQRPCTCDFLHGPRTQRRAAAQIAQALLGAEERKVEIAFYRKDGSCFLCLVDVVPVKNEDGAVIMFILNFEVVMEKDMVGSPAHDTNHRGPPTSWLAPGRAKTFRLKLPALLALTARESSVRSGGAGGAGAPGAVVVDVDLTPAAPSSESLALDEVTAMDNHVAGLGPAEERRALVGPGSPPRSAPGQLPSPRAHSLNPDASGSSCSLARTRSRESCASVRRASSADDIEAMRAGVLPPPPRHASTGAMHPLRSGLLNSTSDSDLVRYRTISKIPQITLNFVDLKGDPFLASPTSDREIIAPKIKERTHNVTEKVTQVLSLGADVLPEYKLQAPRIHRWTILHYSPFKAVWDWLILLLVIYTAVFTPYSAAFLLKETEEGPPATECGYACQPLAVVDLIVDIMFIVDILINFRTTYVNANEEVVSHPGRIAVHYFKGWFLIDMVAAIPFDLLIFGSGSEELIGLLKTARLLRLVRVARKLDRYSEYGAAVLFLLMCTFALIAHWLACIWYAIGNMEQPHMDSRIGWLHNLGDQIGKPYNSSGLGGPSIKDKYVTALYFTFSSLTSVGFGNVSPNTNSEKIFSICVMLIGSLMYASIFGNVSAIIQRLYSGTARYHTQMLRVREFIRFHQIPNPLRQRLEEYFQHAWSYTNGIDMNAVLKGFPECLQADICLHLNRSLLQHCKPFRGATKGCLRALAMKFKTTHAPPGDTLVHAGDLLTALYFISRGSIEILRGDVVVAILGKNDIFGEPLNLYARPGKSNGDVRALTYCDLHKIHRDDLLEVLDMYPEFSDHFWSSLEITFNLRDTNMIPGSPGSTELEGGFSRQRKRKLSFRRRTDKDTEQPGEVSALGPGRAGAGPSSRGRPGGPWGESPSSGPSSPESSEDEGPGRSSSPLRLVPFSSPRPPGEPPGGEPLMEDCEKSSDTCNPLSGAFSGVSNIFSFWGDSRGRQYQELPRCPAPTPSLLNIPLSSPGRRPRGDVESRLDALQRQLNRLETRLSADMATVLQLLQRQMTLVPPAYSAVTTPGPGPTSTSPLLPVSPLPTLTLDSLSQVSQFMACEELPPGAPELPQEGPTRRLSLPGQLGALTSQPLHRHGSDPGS

The target in this assay is human ether-à-go-go-related gene (hERG) potassium channel (human, UniProt Q12809). Description: primary screen, population patch clamp on CHO cells stably expressing hERG; higher = less effect of the substance. The procedure:
Briefly, Chinese hamster ovary (CHO) cells stably expressing the hERG channel were dislodged from tissue culture flasks and dispensed into PPC plates. […] During the recording, background leak currents were estimated by a 100 ms step to -80 mV from an initial holding potential of -70 mV and subtracted from the subsequent current measurement. The campaign was conducted in two phases using slight differences in recording protocol. In the first phase, the initial voltage pulse used a 100 ms step to -30 mV from a holding potential of -70 mV, a 2 s conditioning step to +25 mV, and a 2 s test step to -30 mV. During the second phase of the screen, the potential during the conditioning step was raised to +45 mV. In both phases of the campaign, a secondary voltage pulse was applied using the same parameters as the second phase initial pulse. The initial and secondary pulses were applied in the absence of compound, and upon application of 1 μM and 10 μM test concentrations. […]
`COc1cc2cc(CCCOC(=O)c3ccc(F)cc3)oc(=O)c2cc1OC`: the “hERG current change (%, negative = inhibition) at 10uM” value is -29.5%.

Regarding `Cc1ccccc1CN1CCN(C/C=C/c2ccccc2)CC1`, the “hERG current change (%, negative = inhibition) at 10uM” value is on record as 8.81%.

Take `O=C(CN1CCN(Cc2ccccc2)CC1)NC(c1ccccc1)c1ccccc1.O=C(O)C(=O)O`: the “hERG current change (%, negative = inhibition) at 10uM” value is listed as -59.8%.

As for `Cc1ccc(NC(=O)CN2CCOCC2)c(Br)c1`, the “hERG current change (%, negative = inhibition) at 10uM” value is listed as -9.76%.

`Cc1ccccc1CN1[C@@H]2c3ccccc3C[C@@H]2OCCS1(=O)=O`: the “hERG current change (%, negative = inhibition) at 10uM” value was -3.4%.

With `COc1cc(NC(=O)c2ccc(F)cc2)c(OC)cc1Cl`, the “hERG current change (%, negative = inhibition) at 10uM” value is given as 3%.

With `O=C(COc1ccc(Cl)cc1)N1CCCCCCC1`, the “hERG current change (%, negative = inhibition) at 10uM” value is reported as -12.2%.

For the molecule `N=C1N(/N=C/c2ccccc2)C(=Nc2ccccc2)C(=S)N1c1ccccc1`, the “hERG current change (%, negative = inhibition) at 10uM” value came to 2.03%.

As for `COc1cccc(CNC(=O)CCC2CCCN(C(=O)CCc3c(C)noc3C)C2)c1` (stereo not shown), the “hERG current change (%, negative = inhibition) at 10uM” value was determined as -2.56%.

As for `O=C(NCc1cccnc1)NC(=O)c1ccc(Cl)cc1`, the “hERG current change (%, negative = inhibition) at 10uM” value is 3.09%.

Regarding `CN1CCN(S(=O)(=O)c2cccc(C(=O)Nc3cc(C(N)=O)cc(C(N)=O)c3)c2)CC1`, the “hERG current change (%, negative = inhibition) at 10uM” value is 4.71%.

Turning to `CC(NC(=O)c1cccc(S(=O)(=O)N2CCCCCC2)c1)c1ccccc1` (stereo not shown), the “hERG current change (%, negative = inhibition) at 10uM” value is reported as -58.2%.

Turning to `CN1CC2(C(=O)c3ccccc3)CN(C)CC(C(=O)c3ccccc3)(C1)C2`, the “hERG current change (%, negative = inhibition) at 10uM” value was -53%.

Consider `COc1ccc(/C=C/C(=O)NCCOc2ccc(C)cc2)cc1`, for which the “hERG current change (%, negative = inhibition) at 10uM” value was 6.3%.

Turning to `CC1CCCN(S(=O)(=O)c2csc(C(N)=O)c2)C1` (stereo not shown), the “hERG current change (%, negative = inhibition) at 10uM” value was 15.2%.

Regarding `Cc1ccccc1S(=O)(=O)Oc1ccccc1C(=O)Oc1ccccc1`, the “hERG current change (%, negative = inhibition) at 10uM” value is given as -1.26%.

As for `O=C(c1ccco1)N1CCN(C(=O)c2ccc(COc3ccc4c(c3)CCC4)o2)CC1`, the “hERG current change (%, negative = inhibition) at 10uM” value is given as -69%.

Consider `N#Cc1ccc(C(=O)CN2CCN(c3ccccc3)CC2)cc1`, for which the “hERG current change (%, negative = inhibition) at 10uM” value is reported as -42.8%.

As to `COc1cc(C(=O)OCC(=O)NC(C)CCc2ccccc2)cc(OC)c1OC` (stereo not shown), the “hERG current change (%, negative = inhibition) at 10uM” value is listed as 9.14%.

`Cc1ccc(C(=O)NNC(=O)c2ccc(Br)s2)cc1S(=O)(=O)N1CCOCC1`: the “hERG current change (%, negative = inhibition) at 10uM” value was -26.2%.

Turning to `CCNc1nc(NCC)nc(N/N=C/c2ccc([N+](=O)[O-])o2)n1`, the “hERG current change (%, negative = inhibition) at 10uM” value is reported as -50.8%.

For `CCn1c(CNC(=O)COc2c(C)cccc2C)nnc1SCC(=O)Nc1nccs1`, the “hERG current change (%, negative = inhibition) at 10uM” value is -51.8%.

Turning to `COc1ccc(CCN(Cc2cccs2)S(=O)(=O)c2ccc(-n3cnnn3)cc2)cc1OC`, the “hERG current change (%, negative = inhibition) at 10uM” value is on record as -52.5%.

As to `O=C(c1ccc(F)cc1)N1CCN(c2ccc(N3CCOCC3)nn2)CC1`, the “hERG current change (%, negative = inhibition) at 10uM” value is listed as -12%.

For `O=C(/C=C/c1ccc([N+](=O)[O-])cc1)NCCSCc1ccco1`, the “hERG current change (%, negative = inhibition) at 10uM” value is listed as -61.3%.

For the molecule `OC(CNCCc1ccccc1)c1ccccc1` (stereo not shown), the “hERG current change (%, negative = inhibition) at 10uM” value is on record as -0.0558%.

On to `C=C(Br)Cn1c(CCCC)nc2ccccc21`, for which the “hERG current change (%, negative = inhibition) at 10uM” value amounted to -21.6%.

For the molecule `Cc1ccc(-c2csc(N(CCCN3CCOCC3)C(=O)c3ccco3)n2)cc1.Cl`, the “hERG current change (%, negative = inhibition) at 10uM” value stood at -19.1%.

As for `COc1cc(-c2noc(C)c2/C=C/c2cccc([N+](=O)[O-])c2)cc(OC)c1OC`, the “hERG current change (%, negative = inhibition) at 10uM” value was -2.59%.

For `COc1ccc(C(=O)Oc2cc(C)[nH]c(=O)c2[N+](=O)[O-])c(OC)c1`, the “hERG current change (%, negative = inhibition) at 10uM” value is listed as 11.9%.

For `COCCCNC(=O)CCCCCNS(=O)(=O)c1ccc(Br)cc1`, the “hERG current change (%, negative = inhibition) at 10uM” value is on record as -21.4%.

For `COc1cc(C(CC(=O)N2CCCC2)c2c(OC)cc(OC)c3c(-c4ccccc4)cc(=O)oc23)cc(OC)c1OC` (stereo not shown), the “hERG current change (%, negative = inhibition) at 10uM” value was found to be -10.5%.

With `CCN(c1ccccc1)P(=O)(Nc1ccccc1)Nc1ccccc1`, the “hERG current change (%, negative = inhibition) at 10uM” value is 0.944%.

Turning to `Cc1ccc(NC(=O)CN(C)C(=O)CSc2nc3ccccc3o2)cc1`, the “hERG current change (%, negative = inhibition) at 10uM” value was -20.5%.

On to `Cc1ccc(CN(C(=O)c2ccco2)C(C(=O)NC2CCCC2)c2cccnc2)cc1` (stereo not shown), for which the “hERG current change (%, negative = inhibition) at 10uM” value is reported as -1.98%.

Turning to `CCOC(=O)c1sc(NC(=O)c2ccc3nc[nH]c3c2)nc1C`, the “hERG current change (%, negative = inhibition) at 10uM” value stood at 8.25%.

For the molecule `CC12CN3CN(C1)CC(c1ccccc1)(C3)C2=O`, the “hERG current change (%, negative = inhibition) at 10uM” value is recorded as 12.7%.

Turning to `COc1cccc(C2C(C(=O)Nc3ccc(C)cc3C)=C(C)Nc3ncnn32)c1OC` (stereo not shown), the “hERG current change (%, negative = inhibition) at 10uM” value is 7.02%.

Turning to `Cc1nc(SCCOc2ccccc2F)[nH]c(=O)c1Cc1ccccc1`, the “hERG current change (%, negative = inhibition) at 10uM” value is recorded as 46.9%.

Turning to `C=C(C)c1cccc(C(C)(C)NC(=O)NC2CN3CCC2CC3)c1` (stereo not shown), the “hERG current change (%, negative = inhibition) at 10uM” value is recorded as 1.14%.

For the molecule `O=C(COc1ccccc1-c1ccccc1)N/N=C/c1cccnc1`, the “hERG current change (%, negative = inhibition) at 10uM” value is listed as -52.8%.

With `COc1ccccc1CNc1ccc2nnc(CCNC(=O)c3ccc(C)cc3)n2n1`, the “hERG current change (%, negative = inhibition) at 10uM” value was -0.303%.

With `Cc1ccc(CN2C3CCCC2CC(NC(=O)c2ccc(C)cc2)C3)cc1` (stereo not shown), the “hERG current change (%, negative = inhibition) at 10uM” value is -77.7%.

Turning to `COCCCn1c(SCC(=O)Nc2ccc3c(c2)OCCO3)nnc1-c1ccoc1C`, the “hERG current change (%, negative = inhibition) at 10uM” value was determined as -5.98%.

`CCOc1nc(Nc2ccc(OC)c(Cl)c2)nc(N2CCN(c3ccc(OC)cc3)CC2)n1`: the “hERG current change (%, negative = inhibition) at 10uM” value is on record as 14.9%.

For the molecule `CSc1ccccc1OCc1cc(C(=O)NCCCc2ccccc2)no1`, the “hERG current change (%, negative = inhibition) at 10uM” value is 12.9%.
